Results from the supplement of paper PMC3334620.
Whole data set: some 33,000 sequences, median “E-score (-0.5 to 0.5)” near -0.032, cut for the highest 2% near 0.36. Many of the other results were omitted from the sample, so the highest values are more common in it than they were.

biological target: T1, Sko1 (UniProt Q02100); assay: PBM E-score (8-mer binding enrichment) (E-score (-0.5 to 0.5)); higher = stronger / more preferred TF binding; conditions: protein concentration: 200 nM; construct: GST-full length
T1 sequence: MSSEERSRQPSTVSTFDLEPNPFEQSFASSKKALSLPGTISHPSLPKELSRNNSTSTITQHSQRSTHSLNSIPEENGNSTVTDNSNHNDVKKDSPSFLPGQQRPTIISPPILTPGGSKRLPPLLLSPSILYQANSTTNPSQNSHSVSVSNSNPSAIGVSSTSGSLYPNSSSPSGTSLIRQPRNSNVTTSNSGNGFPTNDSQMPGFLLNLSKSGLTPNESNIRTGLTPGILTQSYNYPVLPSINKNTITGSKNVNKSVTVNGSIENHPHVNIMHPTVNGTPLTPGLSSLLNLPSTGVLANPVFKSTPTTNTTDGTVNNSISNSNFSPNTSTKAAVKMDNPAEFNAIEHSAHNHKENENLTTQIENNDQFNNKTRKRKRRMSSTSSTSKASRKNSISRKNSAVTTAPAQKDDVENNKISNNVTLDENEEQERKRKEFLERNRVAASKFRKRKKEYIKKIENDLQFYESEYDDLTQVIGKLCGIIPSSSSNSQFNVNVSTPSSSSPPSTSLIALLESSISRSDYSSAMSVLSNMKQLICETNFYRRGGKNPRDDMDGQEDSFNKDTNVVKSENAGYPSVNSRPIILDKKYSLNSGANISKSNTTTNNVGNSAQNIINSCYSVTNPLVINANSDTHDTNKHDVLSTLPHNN
Method: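 Universal 'all 10-mer' protein binding microarrays (Agilent AMADID 015681) probed with GST-tagged S. cerevisiae TFs (full-length or DBD) made by in vitro transcription/translation (PURExpress), about 100-200 nM. Bound TF was detected with fluorescent anti-GST. Each ungapped 8-mer (which stands for itself and its reverse complement) is scored by the PBM enrichment score (E-score), a modified Wilcoxon-Mann-Whitney statistic from -0.5 to +0.5, computed with the Universal PBM Analysis Suite. Scale: above 0.35 generally sequence-specific binding.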

Row | Sequence | PBM E-score
1 | AGGCACGA | 0.0425
2 | ATGGGCAA | -0.138
3 | GTCGTAAC | 0.267
4 | AGACGGAA | -0.136
5 | ACCATTAG | 0.0481
6 | TACACTAA | -0.0348
7 | CCGTGGTC | -0.235
8 | ACTTAAAA | 0.241
9 | CTAATTGC | 0.104
10 | CATTGCAG | 0.0387
11 | CTGTGCGC | -0.113
12 | GGTCACCA | -0.28
13 | ATTGCTTC | -0.109
14 | CAGACCGC | -0.156
15 | CCCACTGC | -0.115
16 | AACGAAAT | 0.261
17 | ACAACTAG | -0.00944
18 | GTGAAGGA | -0.0285
19 | ATAGCGGA | -0.0894
20 | GATCAGCA | -0.0416
21 | AATTACGG | 0.26
22 | CTAACGGA | 0.007
23 | GCTCGTAA | 0.231
24 | CGTCAGAC | 0.394
25 | TACGCGTA | 0.387

Row | Sequence | PBM E-score
26 | TGGTCACA | 0.0263
27 | TATAACGA | 0.186
28 | ACCGCCGT | -0.264
29 | CGGTGACA | -0.0125
30 | CTTGCGTC | 0.27
31 | ACACGTAG | 0.433
32 | ATACTTTC | 0.0725
33 | CCGTTTTA | -0.00533
34 | CCTACGTC | 0.427
35 | CGTATGAC | 0.445
36 | CGTCAAAC | 0.253
37 | AACCAGAA | 0.0649
38 | ACGTCTTA | 0.408
39 | AAGGGAAG | 0.0269
40 | GGCACGCA | -0.00979
41 | CATTGACA | -0.0852
42 | AGTAACAC | -0.0531
43 | ACGAGCAG | -0.0309
44 | GGACGCAA | 0.164
45 | CCAAGCGC | -0.147
46 | CATTAGCC | -0.188
47 | GGCAGCAC | -0.103
48 | CACTGACG | 0.424
49 | AGGCCAGG | -0.292
50 | CGTGGTAC | 0.213

Row | Sequence | PBM E-score
51 | CACGTAGG | 0.396
52 | AAGTGTAT | 0.0856
53 | GCACTTAA | 0.109
54 | ACGTCGAG | 0.254
55 | ACGTAAAT | 0.463
56 | AACGTCGT | 0.247
57 | ACGTCTCG | 0.24
58 | GTCGTAAA | 0.282
59 | AACCGCCC | -0.295
60 | ACGTGACG | 0.462
61 | ATTACGTC | 0.492
62 | ACACACGT | 0.433
63 | AAGACGAC | 0.0714
64 | ACGTAGAA | 0.434
65 | AAAACCAG | -0.0997
66 | GTTCCGCA | 0.00536
67 | ACACGTAA | 0.472
68 | TCCCGTCA | 0.218
69 | GCAGCGGA | -0.11
70 | CACTGACA | 0.0149
71 | CGTGAATC | 0.13
72 | CGTCAATA | 0.359
73 | CGACGTCA | 0.486
74 | ACTCCTAC | 0.0364
75 | AGCGTAAA | 0.189

Row | Sequence | PBM E-score
76 | ACTTAGCT | -0.211
77 | ACTCACGC | 0.14
78 | CAAGTACG | 0.135
79 | CACGTACC | 0.407
80 | CATTTACG | 0.369
81 | GACACGCA | 0.284
82 | ACCCTGAA | -0.0751
83 | GATACGGA | -0.0181
84 | AATTACCC | 0.0055
85 | TGACATAA | 0.424
86 | TCGTATCA | 0.241
87 | CCGGCCGG | -0.373
88 | CCACGTCG | 0.168
89 | TGACGCAA | 0.483
90 | AAGACGGC | -0.219
91 | TAACATCA | 0.367
92 | AAACTGAG | -0.159
93 | ATACGCAG | 0.296
94 | CAACAACC | -0.0035
95 | CCACACTC | 0.00961
96 | ATCACATA | 0.3
97 | CCATGACA | 0.163
98 | CAGGCCCC | -0.271
99 | ACCGTGCG | 0.0174
100 | GGTCACAA | -0.151

Row | Sequence | PBM E-score
101 | CGAACGTC | 0.238
102 | CACTATCG | -0.0728
103 | GTCACGCA | 0.25
104 | GAAACACC | 0.02
105 | ACGCAACA | 0.388
106 | CAACGCAG | -0.0699
107 | ACGCGGCT | 0.124
108 | ACGCGTAC | 0.307
109 | AAACGTCA | 0.47
110 | ACAACGTC | 0.368
111 | CGCGTATA | 0.244
112 | GGACATAA | 0.0688
113 | GCGTCAGC | 0.209
114 | ACTTGTGG | -0.0685
115 | CCGTGACA | -0.14
116 | CAACGTCG | 0.222
117 | CTTTGGGA | -0.187
118 | CTGACATC | 0.21
119 | CTACATTA | 0.00265
120 | CTAATTTA | 0.261
121 | CTACGCAA | 0.414
122 | AGCGTATC | -0.0128
123 | ACTTAGTC | -0.15
124 | ACACGTAT | 0.463
125 | ATACGTAC | 0.473

Row | Sequence | PBM E-score
126 | TGATGTAA | 0.434
127 | AATTCGTA | 0.386
128 | TGGTGCAA | -0.0842
129 | CGTCTGCC | -0.00999
130 | AGCTCAAA | 0.0839
131 | GGTCAGAA | -0.206
132 | ACAAACCG | -0.0685
133 | TAGATAGA | 0.0341
134 | ATAGCCTA | -0.0632
135 | CCGTCTAC | 0.0306
136 | GGACCGCC | -0.415
137 | ATGCAAAC | 0.108
138 | GACGTCAA | 0.47
139 | ACAATAGC | -0.0393
140 | ATAACGCG | 0.184
141 | GTGCGTCA | 0.456
142 | CAATGCCG | -0.128
143 | TCCGTAGA | -0.15
144 | CGGTGACG | 0.449
145 | GGTAAACA | 0.136
146 | ACGTCACA | 0.481
147 | AAATGTCG | 0.159
148 | CGTCGCCA | 0.0172
149 | AACACCAA | 0.109
150 | ACTGCGTC | 0.284

Row | Sequence | PBM E-score
151 | AAGTAGAT | -0.00622
152 | CCTGTGTA | -0.0155
153 | AGACGTCA | 0.484
154 | AGACGTCC | 0.281
155 | CTTGCTTC | 0.0228
156 | GTTACTGA | 0.173
157 | GTGTCAGA | -0.06
158 | CTTCGTGA | 0.186
159 | ATCGCTAG | -0.0122
160 | CGCGAATA | 0.0754
161 | ACATCATC | 0.43
162 | AGTAGGAA | -0.0265
163 | ACATTCTA | 0.293
164 | AAAGCGGT | -0.0789
165 | AACGTTTA | 0.31
166 | ACGTAAAG | 0.461
167 | GGGATAGA | -0.0751
168 | ATCGTCAA | 0.287
169 | GCACGTCC | 0.0489
170 | CGAGTATA | -0.0254
171 | GCACGCAA | 0.252
172 | AAAGCTTA | 0.141
